{"source": "the supplement of paper PMC4466140", "binders": {"B1": {"name": "unnamed (peptide)", "chain": "AAAPKHAPPPVPNET"}}, "data": [{"molecular_target": "AgAbp1", "experiment": "SPOT peptide array binding signal intensity (averaged, normalized) (arbitrary units (background-subtracted, floor 0; scale differs between SH3 domains)); higher = stronger binding of the SH3 domain to the peptide", "in_short": "(§1)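 The binding signal is the normalized, background-subtracted spot intensity averaged over replicates; its arbitrary units differ between domains. It was obtained by incubating 10 μg/ml GST-fused SH3 domains from four yeast species overnight at 4°C in TBS-based blocking buffer on cellulose membranes with synthetic 15-mer peptides, cysteines replaced by serines, then detecting with anti-GST antibody, HRP anti-mouse secondary and luminol.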", "values": [{"binder": "B1", "SPOT peptide array binding signal intensity": "≤ 0"}]}, {"molecular_target": "AgBbc1", "experiment": "SPOT peptide array binding signal intensity (averaged, normalized) (arbitrary units (background-subtracted, floor 0; scale differs between SH3 domains)); higher = stronger binding of the SH3 domain to the peptide", "in_short": "as §1", "values": [{"binder": "B1", "SPOT peptide array binding signal intensity": "≤ 0"}]}, {"molecular_target": "AgBem1-D1", "experiment": "SPOT peptide array binding signal intensity (averaged, normalized) (arbitrary units (background-subtracted, floor 0; scale differs between SH3 domains)); higher = stronger binding of the SH3 domain to the peptide", "in_short": "as §1", "values": [{"binder": "B1", "SPOT peptide array binding signal intensity": "≤ 0"}]}, {"molecular_target": "AgBzz1-D1", "experiment": "SPOT peptide array binding signal intensity (averaged, normalized) (arbitrary units (background-subtracted, floor 0; scale differs between SH3 domains)); higher = stronger binding of the SH3 domain to the peptide", "in_short": "as §1", "values": [{"binder": "B1", "SPOT peptide array binding signal intensity": 96}]}, {"molecular_target": "AgBzz1-D2", "experiment": "SPOT peptide array binding signal intensity (averaged, normalized) (arbitrary units (background-subtracted, floor 0; scale differs between SH3 domains)); higher = stronger binding of the SH3 domain to the peptide", "in_short": "as §1", "values": [{"binder": "B1", "SPOT peptide array binding signal intensity": "≤ 0"}]}, {"molecular_target": "AgCyk3", "experiment": "SPOT peptide array binding signal intensity (averaged, normalized) (arbitrary units (background-subtracted, floor 0; scale differs between SH3 domains)); higher = stronger binding of the SH3 domain to the peptide", "in_short": "as §1", "values": [{"binder": "B1", "SPOT peptide array binding signal intensity": "≤ 0"}]}, {"molecular_target": "AgFus1", "experiment": "SPOT peptide array binding signal intensity (averaged, normalized) (arbitrary units (background-subtracted, floor 0; scale differs between SH3 domains)); higher = stronger binding of the SH3 domain to the peptide", "in_short": "as §1", "values": [{"binder": "B1", "SPOT peptide array binding signal intensity": "≤ 0"}]}, {"molecular_target": "AgHof1", "experiment": "SPOT peptide array binding signal intensity (averaged, normalized) (arbitrary units (background-subtracted, floor 0; scale differs between SH3 domains)); higher = stronger binding of the SH3 domain to the peptide", "in_short": "as §1", "values": [{"binder": "B1", "SPOT peptide array binding signal intensity": "≤ 0"}]}, {"molecular_target": "AgHse1", "experiment": "SPOT peptide array binding signal intensity (averaged, normalized) (arbitrary units (background-subtracted, floor 0; scale differs between SH3 domains)); higher = stronger binding of the SH3 domain to the peptide", "in_short": "as §1", "values": [{"binder": "B1", "SPOT peptide array binding signal intensity": "≤ 0"}]}, {"molecular_target": "AgLsb1", "experiment": "SPOT peptide array binding signal intensity (averaged, normalized) (arbitrary units (background-subtracted, floor 0; scale differs between SH3 domains)); higher = stronger binding of the SH3 domain to the peptide", "in_short": "as §1", "values": [{"binder": "B1", "SPOT peptide array binding signal intensity": "≤ 0"}]}, {"molecular_target": "AgLsb4", "experiment": "SPOT peptide array binding signal intensity (averaged, normalized) (arbitrary units (background-subtracted, floor 0; scale differs between SH3 domains)); higher = stronger binding of the SH3 domain to the peptide", "in_short": "as §1", "values": [{"binder": "B1", "SPOT peptide array binding signal intensity": "≤ 0"}]}, {"molecular_target": "AgMyo5", "experiment": "SPOT peptide array binding signal intensity (averaged, normalized) (arbitrary units (background-subtracted, floor 0; scale differs between SH3 domains)); higher = stronger binding of the SH3 domain to the peptide", "in_short": "as §1", "values": [{"binder": "B1", "SPOT peptide array binding signal intensity": 2020}]}, {"molecular_target": "AgNbp2", "experiment": "SPOT peptide array binding signal intensity (averaged, normalized) (arbitrary units (background-subtracted, floor 0; scale differs between SH3 domains)); higher = stronger binding of the SH3 domain to the peptide", "in_short": "as §1", "values": [{"binder": "B1", "SPOT peptide array binding signal intensity": "≤ 0"}]}, {"molecular_target": "AgRvs167", "experiment": "SPOT peptide array binding signal intensity (averaged, normalized) (arbitrary units (background-subtracted, floor 0; scale differs between SH3 domains)); higher = stronger binding of the SH3 domain to the peptide", "in_short": "as §1", "values": [{"binder": "B1", "SPOT peptide array binding signal intensity": "≤ 0"}]}, {"molecular_target": "AgSho1", "experiment": "SPOT peptide array binding signal intensity (averaged, normalized) (arbitrary units (background-subtracted, floor 0; scale differs between SH3 domains)); higher = stronger binding of the SH3 domain to the peptide", "in_short": "as §1", "values": [{"binder": "B1", "SPOT peptide array binding signal intensity": "≤ 0"}]}, {"molecular_target": "AgSla1-D1-D2", "experiment": "SPOT peptide array binding signal intensity (averaged, normalized) (arbitrary units (background-subtracted, floor 0; scale differs between SH3 domains)); higher = stronger binding of the SH3 domain to the peptide", "in_short": "as §1", "values": [{"binder": "B1", "SPOT peptide array binding signal intensity": "≤ 0"}]}, {"molecular_target": "AgSla1-D3", "experiment": "SPOT peptide array binding signal intensity (averaged, normalized) (arbitrary units (background-subtracted, floor 0; scale differs between SH3 domains)); higher = stronger binding of the SH3 domain to the peptide", "in_short": "as §1", "values": [{"binder": "B1", "SPOT peptide array binding signal intensity": 11}]}, {"molecular_target": "CaAbp1-D1", "experiment": "SPOT peptide array binding signal intensity (averaged, normalized) (arbitrary units (background-subtracted, floor 0; scale differs between SH3 domains)); higher = stronger binding of the SH3 domain to the peptide", "in_short": "as §1", "values": [{"binder": "B1", "SPOT peptide array binding signal intensity": "≤ 0"}]}, {"molecular_target": "CaAbp1-D2", "experiment": "SPOT peptide array binding signal intensity (averaged, normalized) (arbitrary units (background-subtracted, floor 0; scale differs between SH3 domains)); higher = stronger binding of the SH3 domain to the peptide", "in_short": "as §1", "values": [{"binder": "B1", "SPOT peptide array binding signal intensity": "≤ 0"}]}, {"molecular_target": "CaBbc1", "experiment": "SPOT peptide array binding signal intensity (averaged, normalized) (arbitrary units (background-subtracted, floor 0; scale differs between SH3 domains)); higher = stronger binding of the SH3 domain to the peptide", "in_short": "as §1", "values": [{"binder": "B1", "SPOT peptide array binding signal intensity": "≤ 0"}]}, {"molecular_target": "CaBem1-D1", "experiment": "SPOT peptide array binding signal intensity (averaged, normalized) (arbitrary units (background-subtracted, floor 0; scale differs between SH3 domains)); higher = stronger binding of the SH3 domain to the peptide", "in_short": "as §1", "values": [{"binder": "B1", "SPOT peptide array binding signal intensity": "≤ 0"}]}, {"molecular_target": "CaBzz1-D1", "experiment": "SPOT peptide array binding signal intensity (averaged, normalized) (arbitrary units (background-subtracted, floor 0; scale differs between SH3 domains)); higher = stronger binding of the SH3 domain to the peptide", "in_short": "as §1", "values": [{"binder": "B1", "SPOT peptide array binding signal intensity": 1240}]}, {"molecular_target": "CaBzz1-D2", "experiment": "SPOT peptide array binding signal intensity (averaged, normalized) (arbitrary units (background-subtracted, floor 0; scale differs between SH3 domains)); higher = stronger binding of the SH3 domain to the peptide", "in_short": "as §1", "values": [{"binder": "B1", "SPOT peptide array binding signal intensity": 66.8}]}, {"molecular_target": "CaCyk3", "experiment": "SPOT peptide array binding signal intensity (averaged, normalized) (arbitrary units (background-subtracted, floor 0; scale differs between SH3 domains)); higher = stronger binding of the SH3 domain to the peptide", "in_short": "as §1", "values": [{"binder": "B1", "SPOT peptide array binding signal intensity": "≤ 0"}]}, {"molecular_target": "CaFus1", "experiment": "SPOT peptide array binding signal intensity (averaged, normalized) (arbitrary units (background-subtracted, floor 0; scale differs between SH3 domains)); higher = stronger binding of the SH3 domain to the peptide", "in_short": "as §1", "values": [{"binder": "B1", "SPOT peptide array binding signal intensity": "≤ 0"}]}, {"molecular_target": "CaHof1", "experiment": "SPOT peptide array binding signal intensity (averaged, normalized) (arbitrary units (background-subtracted, floor 0; scale differs between SH3 domains)); higher = stronger binding of the SH3 domain to the peptide", "in_short": "as §1", "values": [{"binder": "B1", "SPOT peptide array binding signal intensity": "≤ 0"}]}, {"molecular_target": "CaHse1", "experiment": "SPOT peptide array binding signal intensity (averaged, normalized) (arbitrary units (background-subtracted, floor 0; scale differs between SH3 domains)); higher = stronger binding of the SH3 domain to the peptide", "in_short": "as §1", "values": [{"binder": "B1", "SPOT peptide array binding signal intensity": "≤ 0"}]}, {"molecular_target": "CaLsb1", "experiment": "SPOT peptide array binding signal intensity (averaged, normalized) (arbitrary units (background-subtracted, floor 0; scale differs between SH3 domains)); higher = stronger binding of the SH3 domain to the peptide", "in_short": "as §1", "values": [{"binder": "B1", "SPOT peptide array binding signal intensity": "≤ 0"}]}, {"molecular_target": "CaLsb4", "experiment": "SPOT peptide array binding signal intensity (averaged, normalized) (arbitrary units (background-subtracted, floor 0; scale differs between SH3 domains)); higher = stronger binding of the SH3 domain to the peptide", "in_short": "as §1", "values": [{"binder": "B1", "SPOT peptide array binding signal intensity": "≤ 0"}]}, {"molecular_target": "CaMyo5", "experiment": "SPOT peptide array binding signal intensity (averaged, normalized) (arbitrary units (background-subtracted, floor 0; scale differs between SH3 domains)); higher = stronger binding of the SH3 domain to the peptide", "in_short": "as §1", "values": [{"binder": "B1", "SPOT peptide array binding signal intensity": 795}]}, {"molecular_target": "CaNbp2", "experiment": "SPOT peptide array binding signal intensity (averaged, normalized) (arbitrary units (background-subtracted, floor 0; scale differs between SH3 domains)); higher = stronger binding of the SH3 domain to the peptide", "in_short": "as §1", "values": [{"binder": "B1", "SPOT peptide array binding signal intensity": "≤ 0"}]}, {"molecular_target": "CaRvs167", "experiment": "SPOT peptide array binding signal intensity (averaged, normalized) (arbitrary units (background-subtracted, floor 0; scale differs between SH3 domains)); higher = stronger binding of the SH3 domain to the peptide", "in_short": "as §1", "values": [{"binder": "B1", "SPOT peptide array binding signal intensity": "≤ 0"}]}, {"molecular_target": "CaRvs167-3", "experiment": "SPOT peptide array binding signal intensity (averaged, normalized) (arbitrary units (background-subtracted, floor 0; scale differs between SH3 domains)); higher = stronger binding of the SH3 domain to the peptide", "in_short": "as §1", "values": [{"binder": "B1", "SPOT peptide array binding signal intensity": 0.5}]}, {"molecular_target": "CaSho1", "experiment": "SPOT peptide array binding signal intensity (averaged, normalized) (arbitrary units (background-subtracted, floor 0; scale differs between SH3 domains)); higher = stronger binding of the SH3 domain to the peptide", "in_short": "as §1", "values": [{"binder": "B1", "SPOT peptide array binding signal intensity": "≤ 0"}]}, {"molecular_target": "CaSla1-D1-D2", "experiment": "SPOT peptide array binding signal intensity (averaged, normalized) (arbitrary units (background-subtracted, floor 0; scale differs between SH3 domains)); higher = stronger binding of the SH3 domain to the peptide", "in_short": "as §1", "values": [{"binder": "B1", "SPOT peptide array binding signal intensity": "≤ 0"}]}, {"molecular_target": "CaSla1-D3", "experiment": "SPOT peptide array binding signal intensity (averaged, normalized) (arbitrary units (background-subtracted, floor 0; scale differs between SH3 domains)); higher = stronger binding of the SH3 domain to the peptide", "in_short": "as §1", "values": [{"binder": "B1", "SPOT peptide array binding signal intensity": "≤ 0"}]}, {"molecular_target": "ScAbp1", "experiment": "SPOT peptide array binding signal intensity (averaged, normalized) (arbitrary units (background-subtracted, floor 0; scale differs between SH3 domains)); higher = stronger binding of the SH3 domain to the peptide", "in_short": "as §1", "values": [{"binder": "B1", "SPOT peptide array binding signal intensity": "≤ 0"}]}]}
